# Experimental data reported in PubChem BioAssay (NCI).
# Compounds without any hit were thinned out: in the full panel of roughly 83,000, 20% have a hit.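 Interpretation: 100, growth as untreated; towards 0, rising growth inhibition; 0, no net growth; 0 to -100, cell death. Compounds scoring below 10 were considered active.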 Unmarked numbers belong to inactive results. Active and inactive are the calls of the source.
# How the values were obtained:
# Experiment in all cases: NCI-60 one-dose screen, 48 h (100 = growth as untreated, 0 = no growth, -100 = all killed)
# Details in all cases: 10 µM
# HCT-15 colon = tested on: HCT-15 colon
# HT29 colon = tested on: HT29 colon
# SNB-75 CNS = tested on: SNB-75 CNS
# SNB-19 CNS = tested on: SNB-19 CNS
# U251 CNS = tested on: U251 CNS
# PC-3 prostate = tested on: PC-3 prostate
# SK-MEL-5 melanoma = tested on: SK-MEL-5 melanoma
# UACC-62 melanoma = tested on: UACC-62 melanoma
# LOX IMVI melanoma = tested on: LOX IMVI melanoma
# SK-MEL-28 melanoma = tested on: SK-MEL-28 melanoma
# SK-MEL-2 melanoma = tested on: SK-MEL-2 melanoma
# UO-31 renal = tested on: UO-31 renal
# TK-10 renal = tested on: TK-10 renal
# ACHN renal = tested on: ACHN renal
# A498 renal = tested on: A498 renal
# CCRF-CEM leukemia = tested on: CCRF-CEM leukemia
# MOLT-4 leukemia = tested on: MOLT-4 leukemia
# SN12C renal = tested on: SN12C renal
# CAKI-1 renal = tested on: CAKI-1 renal
# EKVX NSCLC = tested on: EKVX NSCLC
Structure (SMILES),growth (HCT-15 colon),growth (HT29 colon),growth (SNB-75 CNS),growth (SNB-19 CNS),growth (U251 CNS),growth (PC-3 prostate),growth (SK-MEL-5 melanoma),growth (UACC-62 melanoma),growth (LOX IMVI melanoma),growth (SK-MEL-28 melanoma),growth (SK-MEL-2 melanoma),growth (UO-31 renal),growth (TK-10 renal),growth (ACHN renal),growth (A498 renal),growth (CCRF-CEM leukemia),growth (MOLT-4 leukemia),growth (SN12C renal),growth (CAKI-1 renal),growth (EKVX NSCLC)
CN(C)CCCSc1ccccc1NC1=C(Cl)C(=O)C(Nc2ccccc2SCCCN(C)C)=C(Cl)C1=O,72.1%,22.7%,105%,90.6%,23%,42.8%,91.1%,60.7%,-81.7% (active),104%,43.8%,35%,13.8%,-20.6% (active),105%,-15.2% (active),-34% (active),–,–,–
O=C1/C(=C/c2ccc([N+](=O)[O-])s2)Oc2cc(Cl)ccc21,0.579% (active),-4.42% (active),58.8%,2.32% (active),-58% (active),-73% (active),17.6%,-37.7% (active),-78.4% (active),-29.2% (active),-49.9% (active),-92% (active),–,-70.5% (active),102%,-9.78% (active),2.92% (active),-2.52% (active),52.8%,–
Nc1nc(-c2ccc(Cl)cc2)cc(-c2cc3ccccc3oc2=O)n1,102%,93.5%,68.4%,94%,99.4%,97.8%,91.2%,92.5%,92.8%,110%,–,69%,95.7%,92.5%,99.5%,103%,–,98.5%,84.1%,86.2%
CC(=O)O[C@@]12CO[C@@H]1C[C@H](O)[C@@]1(C)C(=O)[C@H](O)C3=C(C)[C@@H](OC(=O)[C@H](O)[C@@H](NC(=O)OC(C)(C)C)c4ccccc4)C[C@@](O)([C@@H](OC(=O)c4ccccc4)C12)C3(C)C (some centres undefined),16.5%,6.02% (active),-2.3% (active),37.8%,24.2%,31.7%,28.6%,52.5%,44.6%,77.9%,–,33.5%,42.1%,56.9%,22.6%,29.9%,25.4%,56.3%,4.8% (active),59%
COc1ccc(/C=C2\CCCC3=C2NC(N)=NC3c2ccc(OC)cc2)cc1 (centres undefined),92.9%,93.2%,87.4%,92.1%,90.6%,86.7%,56.2%,68%,73.6%,98.5%,98.2%,72.8%,–,98.3%,–,87.6%,84.2%,86.7%,90.1%,–
CCN1CC(CCN2CCOCC2)C(C(c2ccccc2)c2ccccc2)C1=O (centres undefined),94.1%,102%,102%,102%,101%,82.7%,100%,94.8%,97.2%,116%,–,85.5%,114%,107%,79.5%,96.4%,100%,98.4%,91.5%,97.8%
COc1cc2cc(Oc3ccc(NC(=O)Nc4ccc(C(F)(F)F)cc4)cc3)c(C)nc2cc1OC,75.4%,44.6%,41%,93.4%,15%,48.3%,47.4%,69.2%,56.4%,58.4%,76.7%,87.6%,–,56.1%,90.5%,68.5%,61.9%,72.2%,70.4%,–
O=C1C=C(Nc2cccc(Br)c2)c2ccccc2C1=O,22.7%,111%,12%,43.6%,31.3%,37.4%,15.8%,46.8%,37.5%,56.7%,7.56% (active),–,–,50.8%,–,81.4%,81%,53.6%,78.3%,–
COc1ccc(C(=O)COc2cccc(/C=C3\Cc4ccccc4C3=O)c2)cc1,85.6%,82.1%,46.8%,90.8%,82.6%,82%,67.3%,61.3%,90.3%,103%,51.8%,12.1%,111%,95.8%,94.7%,80.8%,85.8%,92.7%,–,–
CCCCC(CC)CN=C(N)NC(N)=NCCCCCCN=C(N)NC(N)=NCC(CC)CCCC (centres undefined),7.37% (active),-82.8% (active),-72.5% (active),-87.2% (active),-89.8% (active),-69.7% (active),-89.8% (active),-58% (active),-80.8% (active),-79.6% (active),–,4.54% (active),-15.3% (active),4.41% (active),-31.3% (active),-54% (active),-73.7% (active),-85.3% (active),-17.3% (active),-80.9% (active)
